About 530 (0.24%) of roughly 220,000 compounds were called active. This is one part of a sample in which actives are shown more often than they occur. Rule as the data show it: active = inhibition above about 13%; inconclusive = no clear call, values can overlap the other calls; inactive = below that. Results with a measured potency or affinity are listed apart.

This assay deals with Bifunctional protein GlmU (Mycobacterium tuberculosis (strain ATCC 25618 / H37Rv)) (UniProt P9WMN3). Briefly: inhibition of mycobacterial GlmU enzyme – biochemical, glucosamine-1-phosphate acetyltransferase (AID 1376).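 Also: 0% = complete reaction with vehicle and 100% = reaction without substrate.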 Conditions: M. tuberculosis GlmU acetyltransferase enzyme assay; active compounds read high;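 tested at 30 µM in the primary screen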.
Bifunctional protein GlmU (Mycobacterium tuberculosis (strain ATCC 25618 / H37Rv)), sequence (P9WMN3 whole entry, looked up): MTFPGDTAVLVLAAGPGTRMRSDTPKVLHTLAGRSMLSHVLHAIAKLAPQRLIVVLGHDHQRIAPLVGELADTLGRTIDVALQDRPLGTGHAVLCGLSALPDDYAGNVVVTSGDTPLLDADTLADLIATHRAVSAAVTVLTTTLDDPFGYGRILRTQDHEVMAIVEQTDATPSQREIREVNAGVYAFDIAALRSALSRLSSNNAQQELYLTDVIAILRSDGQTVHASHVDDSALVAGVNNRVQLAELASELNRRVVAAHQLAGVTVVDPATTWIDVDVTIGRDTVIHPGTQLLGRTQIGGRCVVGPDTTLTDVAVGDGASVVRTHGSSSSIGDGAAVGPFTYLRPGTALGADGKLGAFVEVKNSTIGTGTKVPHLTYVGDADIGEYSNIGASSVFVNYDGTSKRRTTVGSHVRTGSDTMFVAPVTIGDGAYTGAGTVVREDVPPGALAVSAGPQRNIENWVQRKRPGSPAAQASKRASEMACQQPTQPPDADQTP
As a reminder, the inhibition is the relative decrease from the control value, in per cent. As to `COC(=O)c1c(C)n(-c2ccc(C)cc2)c2ccc(O)cc12`, the inhibition is -3.11% (inactive). The figure for `Cc1ccccc1CSc1nnc(-c2cnccn2)n1C` is 4.71% (inactive); for `O=C(O)c1cccc(-n2cccc2/C=C2\SC(=O)N(Cc3ccccc3F)C2=O)c1` it is 14.4% (active); for `O=C(O)c1ccc(NS(=O)(=O)c2ccc3c(c2)C2C=CCC2C(c2ccccc2F)N3)cc1` (stereo not given) it is 25.9% (inactive). Take `CSc1ccccc1NC(=O)Nc1ccc(F)c(Cl)c1`: the inhibition was 15% (active). `CCOc1ccc(C2CC(c3ccc(F)cc3)Nc3nc(N)nn32)cc1` (stereo not given): the inhibition is 2.32% (inactive).

Consider `Cc1cccc(-n2c(C)cc(/C=C3/C(=N)N4C(c5ccccc5)=CSC4=NC3=O)c2C)c1`, for which the inhibition is 1.75% (inactive). With `COc1cc(NS(=O)(=O)c2ccc(Nc3nc(-c4ccccn4)cs3)cc2)nc(OC)n1` the figure was -0.88% (inactive); with `CCOC(=O)/C(C#N)=C/Nc1ccccc1OC`, 1.82% (inactive); with `COC(=O)c1cc(O)cc(OC)c1C(=O)c1c(O)cc(C)cc1O`, 0% (inactive).

Take `CCOC(=O)CSc1nnc(-c2ccc3ncccc3c2)n1C`: the inhibition was 0.08% (inactive). With `Cc1cc(C(F)F)n2ncc(C(=O)NCc3ccc(F)cc3)c2n1` the figure was 3.5% (inactive); with `O=C1CC2(CCCCC2)Oc2ccc(Cl)cc21`, -3.86% (inactive); with `COc1ccc(/C=N/NC(=O)CCN2CCCCC2c2cccnc2)cc1Cn1cc([N+](=O)[O-])cn1` (stereo not given), 12.8% (active).

Take `CN(C)c1cc(Nc2cccc(O)c2)c([N+](=O)[O-])c2nonc12`: the inhibition was -3.39% (inactive).

For `Cc1cnc(C)c(N2CCC(C(=O)NCc3ccco3)CC2)n1`, the inhibition was -3.63% (inactive). With `O=C(CSc1nnc(-c2ccncc2)n1Cc1ccco1)Nc1nc(-c2ccccc2)cs1` the figure was -0.09% (inactive); with `O=C(CSc1nnc(-c2ccco2)c(-c2ccco2)n1)Nc1ccccc1`, 13.4% (active).

Turning to `COC(=O)c1ccc(OCC(=O)c2ccccc2)cc1`, the inhibition was 2.96% (inactive). Turning to `Cc1ccc2c(C(=O)CN3CCCC3)c(C)[nH]c2c1`, the inhibition is -5.2% (inactive). Turning to `CCOc1nc2c(c(=O)n(C)c(=O)n2C)n1Cc1ccccc1Cl`, the inhibition is 1.39% (inactive). In the case of `CCCC1=NN2C(=N)/C(=C\c3ccc(SCc4ccco4)o3)C(=O)N=C2S1`, the inhibition was 30.6% (inactive).

As for `O=C(O)c1cccc(NC(CNS(=O)(=O)c2ccc(Cl)cc2)c2ccccc2)c1` (stereo not given), the inhibition was 3.6% (inactive). In the case of `CCn1c(C)nc2cc(C(=O)N/N=C/c3cccc(OC)c3O)ccc21`, the inhibition was 1.22% (inactive). Turning to `COc1ccc(Cl)cc1NC(=O)NC(C)c1ccncc1` (stereo not given), the inhibition was 13% (active). Regarding `O=C(NCc1ccccc1Cl)c1ccc(-c2ccccc2)cc1`, the inhibition is -4.31% (inactive). As to `Cc1ccc(/C=C2/NC(=O)N(c3ccccc3)C2=O)o1`, the inhibition is -0.29% (inactive). The figure for `CC(NCC(O)COCc1ccc(Cl)cc1)c1ccccc1` (stereo not given) is -4.31% (inactive). With `CN1CCN(C(c2cccnc2)c2ccc3cccnc3c2O)CC1` (stereo not given) the figure was -1.35% (inactive); with `CCOC(=O)C1CCN(c2c(NCc3ccc(N(C)C)cc3)c(=O)c2=O)CC1`, 14.4% (active). As for `COc1ccc(CN2C(=O)NC(=O)/C(=C\c3ccco3)C2=O)cc1`, the inhibition is 8.39% (inactive). With `Cc1ccc(C(C)C)c(OCC(=O)c2c(O)c3ccccc3oc2=O)c1` the figure was 4.14% (inactive); with `C=CCn1c(COc2ccccc2)nnc1SCC(=O)Nc1ccc(S(N)(=O)=O)cc1`, 0.44% (inactive).

Take `Oc1c(Cl)cc(Cl)cc1Sc1cc(Cl)cc(Cl)c1O`: the inhibition was 13.1% (active). With `O=C(O)c1cc(O)c2c(c1)C(=O)c1cc(O)cc(O)c1C2=O` the figure was 13.3% (active); with `N#Cc1ccccc1OCC(=O)C1CC1`, 5.73% (inactive). With `CCOc1ccccc1NC=C1C(=O)OC2(CCCCC2)OC1=O`, the inhibition was -1.31% (inactive). Take `CC(C)N1CCc2c(sc(NC(=O)c3cc(-c4cccs4)nc4ccccc34)c2C(N)=O)C1`: the inhibition is -3.1% (inactive).

In the case of `O=C(CSc1nc2ccccc2n1CCc1ccccc1)c1ccc(O)c(O)c1`, the inhibition was 23.3% (active). As to `COCCCN1C(=O)CS/C1=N\S(=O)(=O)c1ccccc1`, the inhibition was 5.52% (inactive). With `CC(C)Cc1nnc(NC(=O)c2cc(-c3ccccc3)nc3ccccc23)s1` the figure was 0.66% (inactive); with `CCOC(=O)c1[nH]c2ccc(OC)cc2c1NC(=O)c1ccc2c(c1)OCO2`, -4.48% (inactive); with `O=C(O)C1C2C=CC(C3CC23)C1C(=O)O` (stereo not given), 1.12% (inactive).

Take `S=C(NCCc1ccccn1)Nc1cccc(Cl)c1`: the inhibition is 2.84% (inactive). As to `O=C1N/C(=C/c2cccn2-c2ccccc2)C(=O)N1Cc1ccc(F)cc1`, the inhibition is 1.54% (inactive). Consider `Cc1cc(C)c2c(=O)n(CC(=O)Nc3ccc(Cl)cc3)sc2n1`, for which the inhibition is 13% (active).

In the case of `Cc1ccc(N(CC(=O)NCCSCc2ccco2)S(=O)(=O)c2ccc(C)cc2)cc1`, the inhibition was -1.27% (inactive). Take `COc1ccc(C(=O)Nc2ccc(N3CCCC3)cc2)cc1`: the inhibition is 13.4% (active). Consider `CCOc1cc(S(=O)(=O)NCCc2ccccc2C)c(OCC)cc1-n1cnnn1`, for which the inhibition was 1.72% (inactive). Take `CCOC(=O)c1nc(NCc2ccccc2C)c2ccccc2n1`: the inhibition was -3.26% (inactive). With `Cn1c(COc2ccccc2)nnc1SCC(=O)Nc1ccc(S(N)(=O)=O)cc1` the figure was 1.92% (inactive). Consider `COC(=O)CN(c1nc(C)c(Br)c(OC)n1)S(=O)(=O)c1ccc(C)cc1`, for which the inhibition is 1.24% (inactive). With `O=C1CCCC(O)=C1N=Nc1ccc(Cl)c(Cl)c1` the figure was 0.41% (inactive). With `CN(c1ccccc1)S(=O)(=O)c1ccc(NC(=S)NC(=O)c2ccccc2)cc1` the figure was 0.7% (inactive); with `Cc1cc2c3ccccc3ncn2n1`, 4.82% (inactive). Regarding `O=C(Nc1cccnc1)c1cc2c(ccc3ccccc32)o1`, the inhibition is 7.23% (inactive). Turning to `CC(=O)c1ccc(N2CCN(C(=S)Nc3ccccc3F)CC2)cc1`, the inhibition is -4.01% (inactive). The figure for `O=C(Nc1ccc(Cl)cc1)N1CCN(c2ccccc2)CC1` is -0.29% (inactive). With `CC12CCC(C(=O)NC(c3ccccc3)c3ccccc3)(OC1=O)C2(C)C` (stereo not given) the figure was 13.4% (active); with `CC[n+]1c(/C=C/c2ccc(N(C)C)cc2)ccc2ccccc21`, 2.12% (inactive); with `COc1ccccc1C1C(C(=O)NCc2ccccc2)=C(C)Nc2ncnn21` (stereo not given), -0.29% (inactive). Regarding `COc1ccc(/C=C(\C)c2nc(C)c(-c3ccccc3)c(=O)[nH]2)cc1`, the inhibition was 4.53% (inactive). For the compound `CN(C)CCCOc1cccc(Oc2ccccc2)c1`, the inhibition was -1.51% (inactive). On to `CC(C)N1CCC(N2CCN(Cc3ccc4nsnc4c3)CC2CCO)CC1` (stereo not given), for which the inhibition was -6.91% (inactive).

In the case of `CC(C)(C)c1csc(SCC(=O)Nc2ccc(Cl)cn2)n1`, the inhibition is 5.51% (inactive).

`S=c1[nH]nc(COc2cccc(Cl)c2)n1Cc1ccccc1`: the inhibition is 2.34% (inactive).

For the compound `COc1cc(OC)c(OC)cc1CN1CCC(O)CC1`, the inhibition is 0.1% (inactive).

As for `CCn1c2ccccc2c2cc(NC(=O)CSc3nnc(-c4ccc(OC)cc4)n3N)ccc21`, the inhibition was 1.4% (inactive). With `O=C1NC(=O)N(Cc2ccc(F)cc2)C(=O)/C1=C/c1cccs1` the figure was -2.44% (inactive). As to `CCc1cccc(NC(=O)CCS(=O)(=O)c2cccc3nonc23)c1`, the inhibition was 0.23% (inactive).

For `O=c1[nH]c(=S)[nH]c(O)c1C(c1ccccn1)c1c(O)[nH]c(=S)[nH]c1=O`, the inhibition was 9.35% (inactive).

In the case of `CCOC(=O)N1CCN(C(=O)CN(c2ccc(OCc3ccccc3)cc2)S(C)(=O)=O)CC1`, the inhibition is 4.38% (inactive). With `N#Cc1ccc(N=c2ssnc2Cl)cc1` the figure was 18.4% (inactive); with `NS(=O)(=O)c1cccc(NC(=O)CN2CCc3ccccc32)c1`, -0.92% (inactive); with `O=C(COc1cccnc1[N+](=O)[O-])Nc1ccc2c(c1)OC(F)(F)O2`, 3.24% (inactive).

As to `COc1cccc(NC(=O)CN(C)C(C)C(=O)Nc2cc([N+](=O)[O-])ccc2Cl)c1` (stereo not given), the inhibition was -8.73% (inactive).

As for `O=C(c1ccccc1F)N1CCN(c2ccc([N+](=O)[O-])c(NCc3cccnc3)c2)CC1`, the inhibition was 4.22% (inactive).

Turning to `CCN(CC)C(=O)Cc1c(O)c2ccccc2[nH]c1=O`, the inhibition is 1.17% (inactive). With `CC(C)Oc1ccc(C2CC(=O)NC3=C2C(=O)CCC3)cc1` (stereo not given) the figure was -5.28% (inactive). As for `COc1cc(/C=N/NC(=O)c2ccc(F)cc2)ccc1OC(=O)c1ccco1`, the inhibition was 1.03% (inactive). The figure for `O=C(COC(=O)C12CC3CC(CC(C3)C1)C2)NCCc1ccccc1` is 5.26% (inactive); for `Cc1c(C(=O)NCc2cccnc2)sc2ncn(CC(=O)N3CCCCC3C)c(=O)c12` (stereo not given) it is -7.32% (inactive). With `COc1cc(N=c2ssnc2Cl)cc(OC)c1OC` the figure was 14.1% (active); with `Nc1ccc(C(=O)O)cc1[N+](=O)[O-]`, -10.2% (inactive). With `CCOC(=O)Cc1csc(NC(=O)c2cc(C)cc(C)c2)n1` the figure was -2.68% (inactive); with `Cc1nc2cccc(C(=O)NC3CCCCC3)c2o1`, 14.4% (active); with `C/C(=N\OCc1ccc(C#N)cc1)c1ccccc1`, 2.31% (inactive). As to `Cn1c(CSCCOc2ccccc2)n[nH]c1=S`, the inhibition was -1.84% (inactive). The figure for `Cc1cnc(C)c(N2CCC(C(=O)NC(C)c3cccs3)CC2)n1` (stereo not given) is 13.1% (active); for `CCOC(=O)c1nc2ccccc2nc1C` it is 3.05% (inactive). On to `CNc1nc(C)nc(-n2nc(C)cc2C)n1`, for which the inhibition is 13.6% (active). Regarding `Cc1ccc(OCC(=O)N/N=C\c2ccc(C)o2)c(C)c1`, the inhibition is 1.64% (inactive). In the case of `COC(=O)c1n[nH]nc1-c1ccccc1`, the inhibition was 2.77% (inactive). The figure for `CC(NC(=O)c1ccco1)C1COc2ccccc2O1` (stereo not given) is 1.62% (inactive); for `COc1ccc(/C=N/n2c(-c3ccco3)nc3ccccc3c2=O)cc1` it is -1.21% (inactive).

For the origin of these results see PubChem BioAssay AID1376 (SRMLSC, 2008).
